# Source: PubChem
# KB-3-1 cytotox – KB-3-1 parental cell cytotoxicity; KB-3-1 viability, CellTiter-Glo ATP luminescence, 72 h; Potency, µM (doses to about 46.1 µM), actives largely listed as cytotoxic; 1.4% of 400,000 active; note: % is set by controls: 0 for no effect and ±100 for the full control effect; nearly all actives have a fitted effect of over 60% in size
#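 Screening of KB-3-1 cells (DMEM, 10% FBS, phenol-red free) ran from lowest to highest compound concentration; after 72 h at 37 °C viability was read luminescently and curves fitted.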
# TGFb inhibitor – blocks TGF-b signaling. 1.2% of 410,000 active. Potency, µM (top dose mostly 46.1 µM), inactives show top-dose activity, negative = inhibition, actives largely listed as inhibitors. HepG2 CAGA-GFP TGF-b/SMAD3 reporter, GFP fluorescence, 18 h; TGF-beta stimulated, 500 pg/mL final; note: % is set by controls: 0 for no effect and ±100 for the full control effect; nearly all actives have a fitted effect of over 65% in size
#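 Inhibition of TGF-beta-driven CAGA-GFP reporter expression in HEPG2 cells is measured by cellular GFP fluorescence after 18 h stimulation with 500 pg/mL recombinant TGF-beta in 1% FBS medium at 37 degrees C.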
# ATXN2 expr inh – inhibitors of ATXN2 expression; HEK-293 ATXN2-luciferase reporter, luminescence, 24 h; Potency, µM (titrated, usually from 57 µM), without a hit: at the highest dose activity change, negative = inhibition, most hits filed as inhibitors; 0.72% of 360,000 active; AID 1745845; note: % is set by controls: 0 for no effect and ±100 for the full control effect; nearly all actives have a fitted effect of over 55% in size
#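 qHTS (up to 57 uM final) was run with 24 h compound exposure of reporter cells at 37 °C. Each well was multiplexed: SteadyGlo luminescence measured ATXN2-luciferase expression after a fluorogenic Gly-Phe-AFC viability readout (25 uM final).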
# ATXN viability – cell viability loss in ATXN counter-screen. Potency, µM (titrated, usually from 56.7 µM), usual class: cytotoxic. 0.49% of 400,000 active. S2 cells (HEK-293 line with an ATXN2-luciferase reporter) viability, CellTiter-Fluor protease fluorescence, 24 h; note: nearly all actives have a fitted effect of over 40% in size
# HepG2 tox – HepG2 cytotoxicity, counter-screen for TGF-b inhibitors; HepG2 CAGA-GFP viability, ATP luminescence, 18 h; Potency, µM (top dose mostly 46.1 µM), inactives show at the top dose activity change, negative = cytotoxicity, usual class: cytotoxic; 0.76% of 410,000 active
#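 HepG2 CAGA-GFP cells (1000/well, DMEM with 1% FBS) received compound, then TGF-beta at 500 pg/mL final, and were incubated 18 hours at 37 degrees C. Viability was read by CellTiter-Glo luminescence. Media-only wells were set as complete cell-killing and DMSO as no toxicity.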
# KB-V1 MDR tox – KB-V1 MDR subline cytotoxicity; KB-V1 MDR cells viability, CellTiter-Glo, 72 h; Potency, µM (titrated, usually from 46.1 µM), hits mostly cytotoxic; 3.4% of 400,000 active; note: % is set by controls: 0 for no effect and ±100 for the full control effect; nearly all actives have a fitted effect of over 60% in size
#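 Cytotoxicity toward P-gp-expressing KB-V1 cells was determined as loss of CellTiter-Glo luminescence after 72 h at 37 degrees C. Compounds were tested in quantitative HTS format across a concentration range, with curves fitted to normalized data.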
# Numbers without * were called inactive; i = inactive; ? = inconclusive; . = not tested or not shown. Sampled rows, rich in hits. Any-hit rate of the full collection: about 5.9%. Calls come from the whole dose curve; as a rule, active = well fitted curve in the direction sought with a large enough effect; inconclusive = small, poorly fitted or top-dose-only effect, or another doubt; inactive = no such curve, though single readings can be large; an effect the other way counts as inactive or inconclusive. Potency is the fitted concentration of half-maximal effect.
SMILES,KB-3-1 cytotox,TGFb inhibitor,ATXN2 expr inh,ATXN viability,HepG2 tox,KB-V1 MDR tox
Oc1ccccc1N1CCN(c2ncnc3scc(-c4ccccc4)c23)CC1,?,?,-24%,i,-22%,?
COc1ccc(Nc2nnc(SCC(=O)/C=C3/N(C)c4ccccc4C3(C)C)s2)cc1,?,?,?,?,-20%,2.6µM*
Cc1cc2c(cc1S(=O)(=O)NCc1ccc(F)cc1)OCCN2C,.,-13%,.,.,-20%,.
Cc1ccc2[nH]c(C(=O)Nc3ccccc3)cc2c1,i,-1%,6%,?,-1%,i
Cc1ccc(S(=O)(=O)c2nc(-c3cccs3)oc2SCC(=O)Nc2cc(C)cc(C)c2)cc1,.,?,.,.,-65%,.
O=C1c2ccccc2C(=O)N1CCc1csc(-c2ccccc2)n1,?,-3%,2%,i,-20%,16µM*
CN(N=O)c1ccc(/C=C/c2ccccc2)cc1,i,-2%,.,.,-15%,i
CSc1cccc(NC(=O)NCc2cccc(CNC(=O)Nc3cccc(SC)c3)c2)c1,?,?,.,?,13µM*,i
O=C(NCc1ccc2c(c1)OCO2)c1ccc(CS(=O)(=O)c2ccc(Br)cc2)o1,i,-13%,-1%,i,-14%,i
O=C(Nc1cccc(F)c1)c1ccc(Cn2cc([N+](=O)[O-])cn2)o1,i,-1%,-20%,i,-18%,13µM*
O=C(C[n+]1cccc2ccccc21)c1ccc(F)cc1,i,?,.,.,3%,i
Cc1cc(Oc2ccc(C#N)cc2)nc(NCc2ccccc2)n1,i,-24%,-24%,i,8.9µM*,?
Cc1ccc(Sc2cc(C(=O)NCCN(C)C)c3ccccc3n2)cc1,i,-9%,.,i,-42%,i
Cc1nc2ccc(S(=O)(=O)N(C)CC(=O)Nc3ccc(C(C)C)cc3)cc2s1,.,.,.,.,-5%,.
COC(=O)c1ccccc1NC(=O)Cc1nc(-c2ccc(OC)cc2)no1,i,?,.,.,18µM*,?
Cc1ccc(Cn2ccsc2=NC(=O)CCl)cc1,21µM*,?,?,0.79µM*,-113%,?
CCn1nc(-c2ccccc2C)nc2c(=O)n(C)c(=O)nc1-2,?,0.89µM*,.,.,0.63µM*,?
O=C(COc1ccc(F)cc1)Nc1nnc(S(=O)(=O)N2CCc3ccccc32)s1,i,13µM*,-5%,i,-29%,i
COc1ccc(-c2c(-c3ccc(O)cc3O)n[nH]c2C)cc1OC,?,29%,-11%,i,-3%,?
CCC(=O)O[C@@H]1CC(=O)O[C@H](C)C/C=C/C=C/[C@H](O)[C@H](C)C[C@H](CC=O)[C@H](O[C@@H]2O[C@H](C)[C@@H](O[C@H]3C[C@@](C)(O)[C@@H](OC(=O)CC)[C@H](C)O3)[C@H](N(C)C)[C@H]2O)[C@H]1OC,.,.,.,i,.,.
C=CC[C@H](CC(=O)N[C@H](CO)Cc1ccccc1)C(=O)N[C@@H](COC(=O)[C@@H](CC=C)CC(=O)OC(C)(C)C)Cc1c[nH]c2ccccc12,?,11µM*,?,.,-102%,i
COc1cc(C(O)c2nc(-c3cccc(C(F)(F)F)c3)cs2)ccc1F (stereo not given),i,13µM*,-27%,i,11µM*,i
COc1ccc(/C=C\C(=O)O[C@@H]2C(O)C(O[C@@H]3OC(C)[C@H](O[C@@H]4OCC(O[C@H]5O[C@H](CO)[C@@H](O)C(O)C5O)C(O)C4O)C(O)C3O)[C@H](OC(=O)[C@]34CCC(C)(C)C[C@@H]3C3=CCC5[C@@]6(C)CC(O)C(O[C@@H]7OC(CO)C(O)[C@H](O)[C@H]7O)[C@@](C)(C(=O)O)C6CC[C@@]5(C)[C@]3(CO)CC4)O[C@H]2C)cc1 (stereo not given in full),i,?,7.1µM*,11µM*,-110%,i
O=C(Cc1ccc(Cl)cc1)c1c[nH]c(C(=O)NCc2cccnc2)c1,i,-28%,.,2.5µM*,7%,i
CCc1nc(Sc2nnnn2-c2ccccc2)c2c3c(sc2n1)CCCC3,i,0%,-8%,?,-4%,?
SMILES,KB-3-1 cytotox,TGFb inhibitor,ATXN2 expr inh,ATXN viability,HepG2 tox,KB-V1 MDR tox
Cc1ccccc1NC(=O)c1ccc(Cn2cc([N+](=O)[O-])cn2)o1,i,1%,7%,?,-5%,i
COc1ccc(CNC(=O)CN(Cc2ccccc2)S(=O)(=O)c2ccc(Cl)cc2)cc1,i,?,-10%,i,0%,?
Cc1cccc(Cc2c(C)nc3nc(SCC(=O)O)nn3c2C)c1,i,-2%,?,i,-5%,?
Nc1ccc(-c2nc3ccc(N)cc3s2)cc1,i,-14%,20µM*,i,-26%,i
COCCN(CC(=O)Nc1cccc(C)c1C)C(=O)Cc1sc(C)nc1-c1ccc(F)cc1,i,-23%,-15%,?,-27%,i
O=C1C[C@H]2C=CCc3cccc(c32)CN1Cc1ccc(Cl)cc1,i,10µM*,.,.,-59%,18µM*
CC(=O)c1cccc(-c2ccnc3c2CC(C(=O)Nc2ccccc2)O3)c1 (stereo not given),i,9%,-13%,i,-13%,21µM*
CCCc1cc(=O)[nH]c(SCC(=O)Nc2cc(S(=O)(=O)N3CCCCC3)ccc2Cl)n1,8.2µM*,?,-6%,i,-62%,?
Cc1nn(-c2ccccc2)c(N)c1N=Nc1cccc(S(=O)(=O)N2CCOCC2)c1,?,2%,-13%,?,11%,4.1µM*
COc1ccc(C)c2sc(NC(=O)c3ccc(S(=O)(=O)N4CCCCC4)cc3)nc12,i,-3%,-5%,i,-4%,?
COc1ccccc1N1CCN(C(=O)CN(c2ccccc2OC)S(=O)(=O)c2ccccc2)CC1,i,-10%,-4%,i,-33%,23µM*
CCOc1ccc(S(=O)(=O)/N=C(/Nc2ccc(C)c(S(=O)(=O)N3CCOCC3)c2)c2ccccc2)cc1,i,-22%,-10%,i,-9%,9.2µM*
COc1ccc(CC(=O)Nc2ccc(-c3nc4ccccc4s3)c(C)c2)cc1OC,i,-1%,9%,i,-17%,?
CN[C@H]1[C@@H](O)[C@@H]2O[C@@H]3O[C@H](C)CC(=O)[C@]3(O)O[C@@H]2[C@@H](NC)[C@H]1O,.,.,27µM*,.,.,.
Cc1ccc(NC(=S)N(CCN(C)C)Cc2cc3cccc(C)c3[nH]c2=O)cc1,i,3%,-10%,i,4%,3.3µM*
CC(=O)NC1(C)CCC2CC1C(C)=NC2(C)C (stereo not given),i,9%,6%,i,-4%,i
CCOc1ccc(CCNC(=O)Cn2nnc(-c3ccccc3)n2)cc1OCC,i,1%,-7%,i,-12%,?
CCC(C(=O)NC1CCCCC1)n1c(SCc2cccc(C)c2)nc2ccncc21 (stereo not given),?,13µM*,2%,?,-35%,i
